Laboratory results as given in publication PMC7862700, “An all-to-all approach to the identification of sequence-specific readers for epigenetic DNA modifications on cytosine”.

Legend:
Test in all cases: DAPPL (digital affinity profiling via proximity ligation, sequencing); 10 mM Tris-HCl pH 7.5, 50 mM NaCl, 1 mM DTT, 4% glycerol, room temperature, 30 min; GST-TFs on glutathione beads, 16-mer random dsDNA library, 0.1% formaldehyde crosslink after washing; high values mean tight binding
FLI1 = target: T1, FLI1 (Homo sapiens, UniProt Q01543 1-452); conditions: protein: recombinant; tags: N-terminal GST; dsDNA, one strand shown
T1 sequence: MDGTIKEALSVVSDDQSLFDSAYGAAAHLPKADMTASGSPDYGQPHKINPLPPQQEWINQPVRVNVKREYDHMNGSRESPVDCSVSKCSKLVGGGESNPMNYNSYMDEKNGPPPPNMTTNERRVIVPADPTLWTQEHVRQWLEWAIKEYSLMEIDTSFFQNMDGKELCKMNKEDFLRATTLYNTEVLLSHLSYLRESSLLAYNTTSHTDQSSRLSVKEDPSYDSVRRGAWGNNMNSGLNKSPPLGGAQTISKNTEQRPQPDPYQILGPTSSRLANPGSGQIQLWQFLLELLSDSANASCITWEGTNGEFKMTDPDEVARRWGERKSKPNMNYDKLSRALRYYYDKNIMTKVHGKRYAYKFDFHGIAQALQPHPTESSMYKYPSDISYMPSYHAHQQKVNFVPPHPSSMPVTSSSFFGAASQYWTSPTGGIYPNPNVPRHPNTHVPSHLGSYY
Method in brief: (§1)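 Binding signal is defined as a hexamer's read frequency for one factor over its frequency for the tag-only sample. To obtain reads, GST-fused human transcription factors were expressed in yeast, captured on glutathione beads, barcoded with DNA and pooled with that sample. Pools met 200 nmole of a 16-mer random double-stranded DNA library in Tris/NaCl/DTT/glycerol buffer for 30 min at room temperature before washing, 0.1% formaldehyde crosslinking, proximity ligation (BsaI/T4 ligase, 1 h, 37 °C), PCR and Illumina NextSeq500 sequencing.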

ELK1 = target: T2, ELK1 (Homo sapiens, UniProt P19419 1-428); conditions: protein: recombinant; tags: N-terminal GST; dsDNA, one strand shown
T2 sequence: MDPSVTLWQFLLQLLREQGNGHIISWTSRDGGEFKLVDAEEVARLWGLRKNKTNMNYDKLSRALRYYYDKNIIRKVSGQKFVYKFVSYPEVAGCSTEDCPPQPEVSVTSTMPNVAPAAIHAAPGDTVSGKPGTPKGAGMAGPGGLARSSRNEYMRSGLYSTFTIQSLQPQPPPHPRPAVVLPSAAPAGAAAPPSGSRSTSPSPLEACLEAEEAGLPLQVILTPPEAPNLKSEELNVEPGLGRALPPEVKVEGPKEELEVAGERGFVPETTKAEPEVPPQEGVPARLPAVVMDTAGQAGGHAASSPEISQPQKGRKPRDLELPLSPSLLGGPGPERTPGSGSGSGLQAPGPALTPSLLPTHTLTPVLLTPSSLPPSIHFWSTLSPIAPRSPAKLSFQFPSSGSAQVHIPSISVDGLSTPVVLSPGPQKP
Method in brief: as §1

GABPA = target: T3, GABPA (Homo sapiens, UniProt Q06546 1-454); conditions: protein: recombinant; tags: N-terminal GST; dsDNA, one strand shown
T3 sequence: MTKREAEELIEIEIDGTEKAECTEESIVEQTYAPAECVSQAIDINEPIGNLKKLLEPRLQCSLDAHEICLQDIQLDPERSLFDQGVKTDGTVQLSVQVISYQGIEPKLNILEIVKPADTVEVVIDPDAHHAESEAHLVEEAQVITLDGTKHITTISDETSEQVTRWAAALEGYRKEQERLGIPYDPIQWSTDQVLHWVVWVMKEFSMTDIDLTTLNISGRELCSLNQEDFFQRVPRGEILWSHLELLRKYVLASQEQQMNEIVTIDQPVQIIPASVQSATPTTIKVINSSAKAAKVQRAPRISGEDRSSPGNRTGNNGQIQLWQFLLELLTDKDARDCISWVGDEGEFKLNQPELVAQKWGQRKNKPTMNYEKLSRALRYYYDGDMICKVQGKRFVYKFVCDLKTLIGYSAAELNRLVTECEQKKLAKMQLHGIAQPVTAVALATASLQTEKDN
Method in brief: as §1

ERG = target: T4, ERG (Homo sapiens, UniProt P11308 1-479); conditions: protein: recombinant; tags: N-terminal GST; dsDNA, one strand shown
T4 sequence: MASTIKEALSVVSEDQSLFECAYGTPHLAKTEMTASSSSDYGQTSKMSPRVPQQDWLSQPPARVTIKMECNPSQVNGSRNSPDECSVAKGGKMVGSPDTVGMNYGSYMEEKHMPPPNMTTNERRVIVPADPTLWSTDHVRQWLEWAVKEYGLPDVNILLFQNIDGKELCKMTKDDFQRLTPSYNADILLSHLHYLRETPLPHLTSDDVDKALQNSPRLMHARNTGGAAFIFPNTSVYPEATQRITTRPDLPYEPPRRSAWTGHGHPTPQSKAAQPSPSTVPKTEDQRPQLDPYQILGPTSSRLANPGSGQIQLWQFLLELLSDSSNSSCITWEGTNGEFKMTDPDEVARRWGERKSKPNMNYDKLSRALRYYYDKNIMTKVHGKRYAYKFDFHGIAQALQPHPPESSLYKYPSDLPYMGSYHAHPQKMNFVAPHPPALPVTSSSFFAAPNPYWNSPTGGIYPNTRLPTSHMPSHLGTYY
Method in brief: as §1

ELF1 = ELF1 (Homo sapiens, UniProt P32519 1-619); conditions: protein: recombinant; tags: N-terminal GST; dsDNA, one strand shown
Chain of ELF1 (P32519 whole entry): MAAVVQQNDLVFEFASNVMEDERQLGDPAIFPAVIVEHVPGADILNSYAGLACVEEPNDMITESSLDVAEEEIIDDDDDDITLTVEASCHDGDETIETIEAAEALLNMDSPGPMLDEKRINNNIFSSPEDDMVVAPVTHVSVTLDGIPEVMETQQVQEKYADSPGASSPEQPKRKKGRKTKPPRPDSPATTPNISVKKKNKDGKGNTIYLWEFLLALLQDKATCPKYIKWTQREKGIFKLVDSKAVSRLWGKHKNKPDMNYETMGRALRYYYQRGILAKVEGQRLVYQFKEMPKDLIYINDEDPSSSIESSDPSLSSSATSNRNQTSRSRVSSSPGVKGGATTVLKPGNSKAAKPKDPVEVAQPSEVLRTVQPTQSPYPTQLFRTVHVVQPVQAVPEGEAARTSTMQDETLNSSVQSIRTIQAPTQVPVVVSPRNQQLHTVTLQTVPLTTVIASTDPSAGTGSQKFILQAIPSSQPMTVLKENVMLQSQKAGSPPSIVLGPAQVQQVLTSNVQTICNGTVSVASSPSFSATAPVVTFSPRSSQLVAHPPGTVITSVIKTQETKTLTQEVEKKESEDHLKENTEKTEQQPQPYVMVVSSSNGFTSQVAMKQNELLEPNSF
Method in brief: as §1

EHF = target: T5, EHF (Homo sapiens, UniProt Q9NZC4 1-300); conditions: protein: recombinant; tags: N-terminal GST; dsDNA, one strand shown
T5 sequence: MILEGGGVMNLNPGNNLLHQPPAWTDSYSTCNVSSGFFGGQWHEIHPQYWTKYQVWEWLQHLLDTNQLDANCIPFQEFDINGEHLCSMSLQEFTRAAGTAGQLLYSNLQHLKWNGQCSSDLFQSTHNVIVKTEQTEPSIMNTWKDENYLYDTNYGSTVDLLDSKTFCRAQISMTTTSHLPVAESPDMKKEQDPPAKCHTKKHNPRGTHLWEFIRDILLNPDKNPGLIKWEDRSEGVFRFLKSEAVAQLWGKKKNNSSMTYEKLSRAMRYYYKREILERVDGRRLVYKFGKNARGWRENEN
Method in brief: as §1

SPI1 = SPI1 (Homo sapiens, UniProt P17947 1-270); conditions: protein: recombinant; tags: N-terminal GST; dsDNA, one strand shown
Method in brief: as §1

SPIB = SPIB (Homo sapiens, UniProt Q01892 1-262); conditions: protein: recombinant; tags: N-terminal GST; dsDNA, one strand shown
Chain of SPIB (Q01892 whole entry): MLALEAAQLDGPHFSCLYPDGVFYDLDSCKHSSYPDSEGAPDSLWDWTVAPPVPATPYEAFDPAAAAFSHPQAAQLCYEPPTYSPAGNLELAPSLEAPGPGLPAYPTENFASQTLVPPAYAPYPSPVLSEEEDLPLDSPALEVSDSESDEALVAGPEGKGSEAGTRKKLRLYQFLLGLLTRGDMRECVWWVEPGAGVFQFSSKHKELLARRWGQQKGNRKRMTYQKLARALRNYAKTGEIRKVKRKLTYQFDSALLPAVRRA
Method in brief: as §1

ELK3 = target: T6, ELK3 (Homo sapiens, UniProt P41970 1-407); conditions: protein: recombinant; tags: N-terminal GST; dsDNA, one strand shown
T6 sequence: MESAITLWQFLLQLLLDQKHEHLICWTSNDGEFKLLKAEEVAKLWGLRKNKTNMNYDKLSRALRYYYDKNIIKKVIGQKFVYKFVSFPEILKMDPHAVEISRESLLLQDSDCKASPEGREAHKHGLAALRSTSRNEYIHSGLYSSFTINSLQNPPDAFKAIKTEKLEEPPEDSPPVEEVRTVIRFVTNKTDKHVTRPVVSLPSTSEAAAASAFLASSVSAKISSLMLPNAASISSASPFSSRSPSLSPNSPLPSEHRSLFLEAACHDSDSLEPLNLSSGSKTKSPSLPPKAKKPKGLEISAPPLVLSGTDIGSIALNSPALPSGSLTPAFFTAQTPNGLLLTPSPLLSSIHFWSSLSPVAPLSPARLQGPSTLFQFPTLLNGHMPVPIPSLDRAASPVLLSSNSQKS
Method in brief: as §1

FEV = target: T7, FEV (Homo sapiens, UniProt Q99581 1-238); conditions: protein: recombinant; tags: N-terminal GST; dsDNA, one strand shown
T7 sequence: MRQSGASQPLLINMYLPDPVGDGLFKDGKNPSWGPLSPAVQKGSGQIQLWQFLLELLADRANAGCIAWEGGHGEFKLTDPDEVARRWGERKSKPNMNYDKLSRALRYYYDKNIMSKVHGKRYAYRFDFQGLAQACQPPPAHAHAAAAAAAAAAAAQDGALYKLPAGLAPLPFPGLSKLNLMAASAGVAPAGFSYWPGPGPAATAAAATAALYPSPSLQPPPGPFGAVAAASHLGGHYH
Method in brief: as §1

ETV5 = ETV5 (Homo sapiens, UniProt P41161 1-510); conditions: protein: recombinant; tags: N-terminal GST; dsDNA, one strand shown
Chain of ETV5 (P41161 whole entry): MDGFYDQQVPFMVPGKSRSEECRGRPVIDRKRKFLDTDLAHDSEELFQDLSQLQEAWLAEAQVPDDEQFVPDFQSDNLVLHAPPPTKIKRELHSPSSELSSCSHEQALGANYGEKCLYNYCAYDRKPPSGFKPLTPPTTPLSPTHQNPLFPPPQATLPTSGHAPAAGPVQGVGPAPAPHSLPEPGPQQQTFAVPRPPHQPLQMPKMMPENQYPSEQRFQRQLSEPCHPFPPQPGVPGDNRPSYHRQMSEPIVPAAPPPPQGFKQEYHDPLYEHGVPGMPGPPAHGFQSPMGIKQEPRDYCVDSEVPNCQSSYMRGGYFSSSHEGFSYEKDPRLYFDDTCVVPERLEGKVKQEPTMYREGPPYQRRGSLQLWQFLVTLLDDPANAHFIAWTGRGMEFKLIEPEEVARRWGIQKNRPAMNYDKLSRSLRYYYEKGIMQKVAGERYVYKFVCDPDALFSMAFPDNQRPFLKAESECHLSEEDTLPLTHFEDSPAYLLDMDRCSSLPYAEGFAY
Method in brief: as §1

HSF1 = HSF1 (Homo sapiens, UniProt Q00613 1-529); conditions: protein: recombinant; tags: N-terminal GST; chain copies: 3; dsDNA, one strand shown
Chain of HSF1 (Q00613 whole entry): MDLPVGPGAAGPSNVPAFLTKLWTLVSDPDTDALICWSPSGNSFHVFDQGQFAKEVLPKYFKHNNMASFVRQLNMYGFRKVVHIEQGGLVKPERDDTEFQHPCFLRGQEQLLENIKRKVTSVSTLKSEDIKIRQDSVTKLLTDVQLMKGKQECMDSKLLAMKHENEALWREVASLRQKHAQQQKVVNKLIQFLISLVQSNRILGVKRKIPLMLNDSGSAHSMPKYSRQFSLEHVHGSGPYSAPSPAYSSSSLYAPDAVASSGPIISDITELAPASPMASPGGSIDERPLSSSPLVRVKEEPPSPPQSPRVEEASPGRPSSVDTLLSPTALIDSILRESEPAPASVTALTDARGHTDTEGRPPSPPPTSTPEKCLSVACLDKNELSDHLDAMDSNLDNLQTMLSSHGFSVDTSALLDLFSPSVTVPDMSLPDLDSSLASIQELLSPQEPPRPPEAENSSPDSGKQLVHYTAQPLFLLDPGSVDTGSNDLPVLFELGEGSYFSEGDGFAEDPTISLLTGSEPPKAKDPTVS
Method in brief: as §1

SPIC = target: T8, SPIC (Homo sapiens, UniProt Q8N5J4 1-248); conditions: protein: recombinant; tags: N-terminal GST; dsDNA, one strand shown
T8 sequence: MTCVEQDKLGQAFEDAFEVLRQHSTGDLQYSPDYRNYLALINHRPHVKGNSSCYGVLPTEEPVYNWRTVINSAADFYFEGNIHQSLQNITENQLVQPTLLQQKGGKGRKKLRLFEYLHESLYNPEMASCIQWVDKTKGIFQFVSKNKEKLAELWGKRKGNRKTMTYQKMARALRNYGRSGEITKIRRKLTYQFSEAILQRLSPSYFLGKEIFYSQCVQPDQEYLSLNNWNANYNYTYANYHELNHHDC
Method in brief: as §1

ELF4 = ELF4 (Homo sapiens, UniProt Q99607 1-663); conditions: protein: recombinant; tags: N-terminal GST; dsDNA, one strand shown
Chain of ELF4 (Q99607 whole entry): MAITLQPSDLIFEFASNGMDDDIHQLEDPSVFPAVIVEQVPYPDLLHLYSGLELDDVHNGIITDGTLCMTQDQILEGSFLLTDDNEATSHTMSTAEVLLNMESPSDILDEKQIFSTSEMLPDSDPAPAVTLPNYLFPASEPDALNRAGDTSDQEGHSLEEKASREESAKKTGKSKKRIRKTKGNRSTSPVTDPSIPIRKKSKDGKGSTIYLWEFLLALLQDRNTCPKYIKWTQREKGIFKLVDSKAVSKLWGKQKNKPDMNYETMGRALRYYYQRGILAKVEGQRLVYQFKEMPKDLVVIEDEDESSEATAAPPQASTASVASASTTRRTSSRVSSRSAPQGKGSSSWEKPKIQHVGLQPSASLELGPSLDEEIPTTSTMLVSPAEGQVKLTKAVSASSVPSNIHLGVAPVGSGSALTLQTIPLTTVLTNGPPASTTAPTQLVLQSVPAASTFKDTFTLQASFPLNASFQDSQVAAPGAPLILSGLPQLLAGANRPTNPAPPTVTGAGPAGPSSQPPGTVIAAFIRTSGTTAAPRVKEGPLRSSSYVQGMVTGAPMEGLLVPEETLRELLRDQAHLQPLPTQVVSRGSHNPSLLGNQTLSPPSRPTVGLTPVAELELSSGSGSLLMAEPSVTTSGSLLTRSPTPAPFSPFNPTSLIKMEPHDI
Method in brief: as §1

ELK4 = target: T9, ELK4 (Homo sapiens, UniProt P28324-2 1-405); conditions: protein: recombinant; tags: N-terminal GST; dsDNA, one strand shown
T9 sequence: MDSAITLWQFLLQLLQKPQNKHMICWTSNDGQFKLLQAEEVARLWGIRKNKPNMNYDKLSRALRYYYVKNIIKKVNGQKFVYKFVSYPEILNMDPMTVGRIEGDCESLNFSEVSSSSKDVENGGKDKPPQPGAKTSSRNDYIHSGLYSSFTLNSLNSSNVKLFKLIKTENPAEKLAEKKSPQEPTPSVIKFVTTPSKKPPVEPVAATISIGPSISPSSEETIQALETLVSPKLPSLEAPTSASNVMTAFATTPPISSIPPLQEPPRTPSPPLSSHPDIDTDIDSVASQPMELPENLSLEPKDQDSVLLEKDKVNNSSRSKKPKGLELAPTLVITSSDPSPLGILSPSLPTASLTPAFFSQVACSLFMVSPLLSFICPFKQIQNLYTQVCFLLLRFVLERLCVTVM
Method in brief: as §1

ETV2 = target: T10, ETV2 (Homo sapiens, UniProt O00321 1-342); conditions: protein: recombinant; tags: N-terminal GST; dsDNA, one strand shown
T10 sequence: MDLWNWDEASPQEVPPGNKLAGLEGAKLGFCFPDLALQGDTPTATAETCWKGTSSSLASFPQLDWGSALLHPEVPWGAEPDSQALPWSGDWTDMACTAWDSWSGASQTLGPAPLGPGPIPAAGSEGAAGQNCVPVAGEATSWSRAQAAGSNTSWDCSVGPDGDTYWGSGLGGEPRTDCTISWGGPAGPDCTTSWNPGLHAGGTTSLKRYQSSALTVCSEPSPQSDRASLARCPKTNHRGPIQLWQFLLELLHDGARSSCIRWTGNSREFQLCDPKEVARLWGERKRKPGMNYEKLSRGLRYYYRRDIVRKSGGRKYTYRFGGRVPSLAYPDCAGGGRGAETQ
Method in brief: as §1

ELF3 = target: T11, ELF3 (Homo sapiens, UniProt P78545 1-371); conditions: protein: recombinant; tags: N-terminal GST; dsDNA, one strand shown
T11 sequence: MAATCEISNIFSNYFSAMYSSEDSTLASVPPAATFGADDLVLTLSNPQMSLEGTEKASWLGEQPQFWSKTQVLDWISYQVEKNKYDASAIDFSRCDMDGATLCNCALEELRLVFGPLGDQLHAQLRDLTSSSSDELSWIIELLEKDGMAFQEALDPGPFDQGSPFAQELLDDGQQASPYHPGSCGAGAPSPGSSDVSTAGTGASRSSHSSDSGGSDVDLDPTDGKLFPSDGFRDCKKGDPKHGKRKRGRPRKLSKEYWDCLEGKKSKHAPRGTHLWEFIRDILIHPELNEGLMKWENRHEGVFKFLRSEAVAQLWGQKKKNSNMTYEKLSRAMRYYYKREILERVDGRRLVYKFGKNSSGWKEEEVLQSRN
Method in brief: as §1

CRX = CRX (Homo sapiens, UniProt O43186 1-299); conditions: protein: recombinant; tags: N-terminal GST; dsDNA, one strand shown
Chain of CRX (O43186 whole entry): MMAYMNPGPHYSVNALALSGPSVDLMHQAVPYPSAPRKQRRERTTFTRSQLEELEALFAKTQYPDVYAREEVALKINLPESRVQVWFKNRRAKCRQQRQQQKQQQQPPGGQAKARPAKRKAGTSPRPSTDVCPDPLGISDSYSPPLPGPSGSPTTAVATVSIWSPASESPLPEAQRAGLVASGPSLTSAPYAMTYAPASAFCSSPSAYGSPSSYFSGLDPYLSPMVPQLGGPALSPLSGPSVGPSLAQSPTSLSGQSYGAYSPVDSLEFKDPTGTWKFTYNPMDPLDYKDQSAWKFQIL
Method in brief: as §1

ETV1 = ETV1 (Homo sapiens, UniProt P50549 1-477); conditions: protein: recombinant; tags: N-terminal GST; dsDNA, one strand shown
Chain of ETV1 (P50549 whole entry): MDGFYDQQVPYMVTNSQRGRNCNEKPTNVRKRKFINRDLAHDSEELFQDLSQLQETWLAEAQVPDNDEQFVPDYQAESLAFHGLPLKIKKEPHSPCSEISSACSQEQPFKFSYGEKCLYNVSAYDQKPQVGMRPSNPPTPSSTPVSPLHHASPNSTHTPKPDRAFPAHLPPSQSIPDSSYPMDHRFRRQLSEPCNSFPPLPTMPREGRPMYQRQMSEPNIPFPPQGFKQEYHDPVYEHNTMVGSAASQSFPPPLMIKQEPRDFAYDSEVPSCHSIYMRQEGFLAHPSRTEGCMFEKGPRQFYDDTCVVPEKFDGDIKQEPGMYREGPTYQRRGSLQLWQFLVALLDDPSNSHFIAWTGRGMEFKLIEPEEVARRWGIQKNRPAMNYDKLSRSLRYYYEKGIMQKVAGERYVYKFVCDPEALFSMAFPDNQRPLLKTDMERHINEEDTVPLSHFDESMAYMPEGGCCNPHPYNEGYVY
Method in brief: as §1

In the case of CTCGCA, the binding signal (FLI1) was 1.34 fold enrichment (6-mer frequency, TF over GST control), the binding signal (ELK1) was 1.25 fold enrichment (6-mer frequency, TF over GST control) and the binding signal (GABPA) was 1.29 fold enrichment (6-mer frequency, TF over GST control). The binding signal (ERG) was 1.29 fold enrichment (6-mer frequency, TF over GST control), the binding signal (ELF1) was 1.27 fold enrichment (6-mer frequency, TF over GST control) and the binding signal (EHF) was 1.3 fold enrichment (6-mer frequency, TF over GST control). For the same sequence, the binding signal (SPI1) was 1.27 fold enrichment (6-mer frequency, TF over GST control), the binding signal (SPIB) was 1.22 fold enrichment (6-mer frequency, TF over GST control) and the binding signal (ELK3) was 1.17 fold enrichment (6-mer frequency, TF over GST control). The binding signal (FEV) was 1.32 fold enrichment (6-mer frequency, TF over GST control), the binding signal (ETV5) was 1.19 fold enrichment (6-mer frequency, TF over GST control) and the binding signal (HSF1) was 1.61 fold enrichment (6-mer frequency, TF over GST control). For the same sequence, the binding signal (SPIC) was 1.43 fold enrichment (6-mer frequency, TF over GST control), the binding signal (ELF4) was 1.26 fold enrichment (6-mer frequency, TF over GST control) and the binding signal (ELK4) was 1.29 fold enrichment (6-mer frequency, TF over GST control). For the same sequence, the binding signal (ETV2) was 1.34 fold enrichment (6-mer frequency, TF over GST control), the binding signal (ELF3) was 1.26 fold enrichment (6-mer frequency, TF over GST control) and the binding signal (CRX) was 1.2 fold enrichment (6-mer frequency, TF over GST control). For the same sequence, the binding signal (ETV1) was 1.26 fold enrichment (6-mer frequency, TF over GST control).
